These results are taken from the supplement of paper PMC11555231.

The target in the experiment is PADI4, Q9UM07. Nature of the experiment: log2 enrichment score relative to parent PADI4_3 peptide (binding to PADI4); higher = tighter binding than parent. Conditions: CaCl2: 10 mM. The procedure:
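Deep mutational scan of the cyclic peptide PADI4_3 (ClAc-D-Tyr1 initiator, thioether-cyclised to Cys12, C-terminal Gly plus HA tag, mRNA-displayed). Positions 2-11 were each randomised by NNK codons; Met was reprogrammed as N-methyl-alanine (MeA). One round of equilibrium panning against bead-immobilised human PADI4 (100 nM, 10 mM CaCl2, RT). Log2 enrichment (bound/input frequency) relative to the parent sequence (0 = parent), mean of three independent selections.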

Sequence of PADI4, Q9UM07 (Q9UM07 whole entry): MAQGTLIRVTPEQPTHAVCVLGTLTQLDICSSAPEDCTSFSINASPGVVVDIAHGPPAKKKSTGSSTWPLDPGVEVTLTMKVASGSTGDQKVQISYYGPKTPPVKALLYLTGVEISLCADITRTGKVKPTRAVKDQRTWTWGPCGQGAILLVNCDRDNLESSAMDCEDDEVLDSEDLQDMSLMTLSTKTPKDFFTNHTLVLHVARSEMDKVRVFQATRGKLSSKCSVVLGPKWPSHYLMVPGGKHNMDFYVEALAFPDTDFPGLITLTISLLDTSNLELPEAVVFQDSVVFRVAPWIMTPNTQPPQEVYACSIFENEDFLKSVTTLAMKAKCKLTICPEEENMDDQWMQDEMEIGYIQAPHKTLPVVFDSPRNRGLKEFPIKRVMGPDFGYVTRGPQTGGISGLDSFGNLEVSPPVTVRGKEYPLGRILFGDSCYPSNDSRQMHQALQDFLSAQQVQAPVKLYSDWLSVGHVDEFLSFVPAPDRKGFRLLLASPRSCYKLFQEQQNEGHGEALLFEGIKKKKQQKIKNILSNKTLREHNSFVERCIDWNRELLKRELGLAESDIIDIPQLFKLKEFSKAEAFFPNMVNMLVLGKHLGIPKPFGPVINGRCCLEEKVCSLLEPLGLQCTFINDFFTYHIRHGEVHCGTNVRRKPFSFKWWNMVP

Take YRDHHYRHPKICG [PADI4_3_Y11I Y11I]: the log2 enrichment score was -3.77.
With YRDHHYAHPKYCG [PADI4_3_R7A R7A] the figure was 0.206; with YRLHHYRHPKYCG [PADI4_3_D3L D3L], -2.88.
With YRDHHYRLPKYCG [PADI4_3_H8L H8L] the figure was -3.01.
As to YRDNHYRHPKYCG [PADI4_3_H4N H4N], the log2 enrichment score is -2.71.
With YRDHHYRHLKYCG [PADI4_3_P9L P9L] the figure was -2.12; with YRDQHYRHPKYCG [PADI4_3_H4Q H4Q], -0.57.
The figure for YLDHHYRHPKYCG [PADI4_3_R2L R2L] is -0.745; for YRDHHYRHPKGCG [PADI4_3_Y11G Y11G] it is -4.17.
The figure for YRDHHYRHGKYCG [PADI4_3_P9G P9G] is -2.45; for YGDHHYRHPKYCG [PADI4_3_R2G R2G] it is -3.89.
YRDHHYRAPKYCG [PADI4_3_H8A H8A]: the log2 enrichment score is -3.62.
Consider YRDHHARHPKYCG [PADI4_3_Y6A Y6A], for which the log2 enrichment score is -1.95.
The figure for YNDHHYRHPKYCG [PADI4_3_R2N R2N] is -2.77; for YRDHHYRHPLYCG [PADI4_3_K10L K10L] it is 0.693; for YRDHHYRHPKNCG [PADI4_3_Y11N Y11N] it is -3.81.
With YRDHHYRIPKYCG [PADI4_3_H8I H8I] the figure was -3.37; with YRNHHYRHPKYCG [PADI4_3_D3N D3N], -2.8; with YRDHQYRHPKYCG [PADI4_3_H5Q H5Q], -3.72.
With YRDHHYRQPKYCG [PADI4_3_H8Q H8Q] the figure was -3.37; with YRDHHYRHPNYCG [PADI4_3_K10N K10N], -1.77.
Turning to YRDHGYRHPKYCG [PADI4_3_H5G H5G], the log2 enrichment score is -3.73.
Turning to YRDHAYRHPKYCG [PADI4_3_H5A H5A], the log2 enrichment score was -2.12.
With YRDHHGRHPKYCG [PADI4_3_Y6G Y6G] the figure was -1.54.
The figure for YRDHHYGHPKYCG [PADI4_3_R7G R7G] is -2.58; for YADHHYRHPKYCG [PADI4_3_R2A R2A] it is -2.77.
Consider YQDHHYRHPKYCG [PADI4_3_R2Q R2Q], for which the log2 enrichment score was -1.6.
The figure for YRDHHYRHPKLCG [PADI4_3_Y11L Y11L] is -3.94.
Regarding YRDHHYRHNKYCG [PADI4_3_P9N P9N], the log2 enrichment score is -2.01.
The figure for YRDHHYRNPKYCG [PADI4_3_H8N H8N] is -2.87; for YRQHHYRHPKYCG [PADI4_3_D3Q D3Q] it is -3.32.
The figure for YRDHHYQHPKYCG [PADI4_3_R7Q R7Q] is -0.31; for YRIHHYRHPKYCG [PADI4_3_D3I D3I] it is -4.17; for YRDHHYNHPKYCG [PADI4_3_R7N R7N] it is 1.37.
The figure for YRDIHYRHPKYCG [PADI4_3_H4I H4I] is -2.05; for YRDHHYRHPQYCG [PADI4_3_K10Q K10Q] it is -1.09; for YRDHHYRGPKYCG [PADI4_3_H8G H8G] it is -3.99.
YRAHHYRHPKYCG [PADI4_3_D3A D3A]: the log2 enrichment score was -2.97.
The figure for YRDHHQRHPKYCG [PADI4_3_Y6Q Y6Q] is -1.94; for YRDHHIRHPKYCG [PADI4_3_Y6I Y6I] it is -2.71; for YRDHHYRHPKACG [PADI4_3_Y11A Y11A] it is -4.24.
The figure for YRDGHYRHPKYCG [PADI4_3_H4G H4G] is -3.75; for YRDHLYRHPKYCG [PADI4_3_H5L H5L] it is -3.61; for YIDHHYRHPKYCG [PADI4_3_R2I R2I] it is -1.38.
The figure for YRDHHYLHPKYCG [PADI4_3_R7L R7L] is -2.09; for YRDHHYRHPIYCG [PADI4_3_K10I K10I] it is 2.81; for YRDAHYRHPKYCG [PADI4_3_H4A H4A] it is -1.88.
Turning to YRDHIYRHPKYCG [PADI4_3_H5I H5I], the log2 enrichment score is -3.45.
With YRDHHNRHPKYCG [PADI4_3_Y6N Y6N] the figure was -2.28; with YRDHHYRHIKYCG [PADI4_3_P9I P9I], -1.78.
With YRDHHYRHQKYCG [PADI4_3_P9Q P9Q] the figure was -1.71.
With YRDHHYIHPKYCG [PADI4_3_R7I R7I] the figure was -1.67; with YRDHHYRHPAYCG [PADI4_3_K10A K10A], -1.7.
In the case of YRDHNYRHPKYCG [PADI4_3_H5N H5N], the log2 enrichment score is -3.38.
The figure for YRGHHYRHPKYCG [PADI4_3_D3G D3G] is -3.8; for YRDHHYRHPKQCG [PADI4_3_Y11Q Y11Q] it is -4.43.
The figure for YRDHHYRHAKYCG [PADI4_3_P9A P9A] is -1.66; for YRDHHYRHPGYCG [PADI4_3_K10G K10G] it is -2.43.
With YRDHHLRHPKYCG [PADI4_3_Y6L Y6L] the figure was -1.7.
